Test results taken from the supplement of paper PMC4466236.
The full ranking holds about 33,000 sequences; the median of “E-score (dimensionless, -0.5 to 0.5)” is about -0.058, and the highest 2% start at about 0.35. The sample holds the highest values, similar sequences and a random draw of the others, so the mix is not that of the screen.

Tested on: MvaT
Test: PBM 8-mer E-score (mean of HK and ME arrays) (E-score (dimensionless, -0.5 to 0.5)); higher = stronger relative binding preference
Summary of the method: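 Full-length P. aeruginosa MvaT, with glutathione S-transferase fused to its N-terminus (cloned into pTH6838 by isothermal assembly), was tested by protein binding microarray using a previously described protocol. Two universal double-stranded 60-mer arrays (ME and HK) were used, each with a constant 25-mer primer region and a variable 35-mer region covering all 8-mers. The rank-based 8-mer E-score (-0.5 to 0.5) is the mean of the two arrays, parsed with a custom Python script.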

Sequence	PBM 8-mer E-score
AGTTAAAT	0.383
GATTAATA	0.446
ATCATTAA	0.259
ATAATAAT	0.463
CCTACAGC	-0.247
GTTAATGA	0.264
GTTATACA	0.281
AATCTGCT	-0.0198
ACACTAGT	0.258
ATTAACAG	0.334
TAAACAGA	0.188
CTGTGCTA	-0.0139
AGCGTTCC	-0.129
CGCCCATC	-0.117
AGATAAAT	0.241
TTATTGAA	0.279
ATAATTTC	0.386
CCGGGACC	-0.311
ATATAGAT	0.35
GTATTAGA	0.267
GAGTTATA	0.369
AATGTAAG	0.293
CATAAGAA	0.126
CTATAAGA	0.188
CTCTAAAA	0.0251

Sequence	PBM 8-mer E-score
ACATAATC	0.222
AGATAACG	0.0641
AATACATC	0.173
TAATTTAA	0.457
CATTAATC	0.341
AAGCTTTA	0.0937
CAATATAC	0.386
CATTATCC	0.235
ATTATACC	0.337
CTTATAAC	0.352
TTGAGAAA	0.135
AAATCATG	-0.0303
TACTCCAA	0.097
CTAATAAG	0.213
AATATAAC	0.42
CTATAAAC	0.223
AGTAATTA	0.421
AAGTTTAT	0.358
AAATATGC	0.305
AACTTCAG	0.158
GTAATGAC	-0.00906
ATAACAAT	0.355
ATCGCCAT	0.016
ATTTACGA	0.167
AACATACA	0.36

Sequence	PBM 8-mer E-score
ATTCCTCA	0.129
CGGTTGCC	-0.279
AGTTATAT	0.437
ATCGTCAC	-0.196
CACTCCTG	-0.121
AGGTATAA	0.291
CAAACTAA	0.376
CTAATACA	0.325
CGTCCAAC	-0.205
ATTCTTGC	0.0322
AACAGTGT	0.123
CCAAACGC	-0.0718
CTATAGAG	-0.125
CAATGTAA	0.236
CACCAGCC	-0.0802
ACTTAAAT	0.331
CGAATTAA	0.308
CATAATGA	0.233
CATATAAC	0.415
CAGTGGAC	0.0119
CATTATCA	0.169
GATTAATC	0.317
AGTTATGA	0.319
ACTAAAAT	0.39
ACAACTTA	0.357

Sequence	PBM 8-mer E-score
ATGTCAGC	-0.039
ACACATAA	0.273
ATCAGGCA	-0.0666
AATTAACA	0.333
ACCATTAT	0.332
GATAATAA	0.404
GATAAATA	0.382
GCGATAGC	-0.262
GGATATAA	0.307
AGTAATAG	0.213
AATAATGC	0.384
TAGGGCAA	-0.0392
AATCGTGG	-0.0233
CGCTTAGA	-0.0246
CCATCTGA	-0.117
ACTTAAAA	0.226
AGACCAAG	-0.0618
CAATTATC	0.264
GGAGTCAA	-0.134
CCATATAG	0.084
CGTTAGCA	-0.0988
AGAATAAC	0.232
CATAAGGG	-0.214
TATAAGAA	0.369
GGACCAAA	-0.139

Sequence	PBM 8-mer E-score
AGTTAACA	0.348
AGTTAATA	0.406
CGGTAGCC	-0.317
CATACGTA	-0.0616
AGACCTCG	-0.132
AACAAATA	0.369
AGACCATA	0.00218
AATTAATG	0.359
CCAATTAG	0.073
GTATTATA	0.437
CTGGCATC	-0.181
ATCATATG	0.241
ATATAGTC	0.361
CCTATTTA	0.212
GTTAACTA	0.362
CTCAATAA	0.307
AGATACGG	-0.112
CCAATGAC	-0.153
AGCCGCAA	-0.0521
AGATAGAT	0.152
GTATTTCA	0.223
CCTGGCGC	-0.207
AGGAACCT	-0.139
ATACCAAG	-0.0486
ATCTTGCC	0.0286

Sequence	PBM 8-mer E-score
GTATAACA	0.3
CGTTAACA	0.114
AATTCACA	0.206
GGGTGCAA	-0.0874
AGTTAATG	0.271
ATATTCTA	0.348
ACCTTGCG	-0.0997
ACCAATAT	0.282
ACTTATCA	0.196
GTATATGA	0.245
GCAATCCA	-0.0685
ATATAGAG	0.351
GTAATTAC	0.393
GAGCAAAC	-0.0867
CTGTATTC	0.0463
AAAGTAAA	0.306
AGTGCCGG	-0.0286
GAAATAAA	0.405
AGAATATG	0.277
TAAATCAA	0.341
TACATTAA	0.38
AAACATAC	0.284
ATATTAGA	0.407
AACATCAT	0.171
CAAGTTAA	0.332

Sequence	PBM 8-mer E-score
CTGTTTAA	0.302
GGTTATAC	0.0501
ATGTTCTA	0.0957
AACTAATA	0.323
ATCTATTG	0.082
CCGGTGAA	-0.0479
AAACTATT	0.371
CCTATTTC	0.0116
GATTAAAA	0.217
CTTTAAAC	0.229
AGGCTGAT	-0.0817
CTATAGTA	0.223
CGATTAAA	0.218
GTATAAAA	0.216
CGTTGACC	-0.113
TGTTAAAA	0.25
ATAAATGA	0.316
AACAATTA	0.391
GACGTACA	0.034
CATCTCCG	-0.186
CCTGGGCC	-0.238
CAACACCA	0.0286
ACTATTTG	0.258
